sEH inhibitor: blocks human soluble epoxide hydrolase activity; P34913; recombinant human sEH enzymatic activity assay; inhibition, % at 2 µM; actives 0.34% (n = 91,000); AID 707; in the data active = inhibition above about 80%
Target sequence (P34913 whole entry, looked up): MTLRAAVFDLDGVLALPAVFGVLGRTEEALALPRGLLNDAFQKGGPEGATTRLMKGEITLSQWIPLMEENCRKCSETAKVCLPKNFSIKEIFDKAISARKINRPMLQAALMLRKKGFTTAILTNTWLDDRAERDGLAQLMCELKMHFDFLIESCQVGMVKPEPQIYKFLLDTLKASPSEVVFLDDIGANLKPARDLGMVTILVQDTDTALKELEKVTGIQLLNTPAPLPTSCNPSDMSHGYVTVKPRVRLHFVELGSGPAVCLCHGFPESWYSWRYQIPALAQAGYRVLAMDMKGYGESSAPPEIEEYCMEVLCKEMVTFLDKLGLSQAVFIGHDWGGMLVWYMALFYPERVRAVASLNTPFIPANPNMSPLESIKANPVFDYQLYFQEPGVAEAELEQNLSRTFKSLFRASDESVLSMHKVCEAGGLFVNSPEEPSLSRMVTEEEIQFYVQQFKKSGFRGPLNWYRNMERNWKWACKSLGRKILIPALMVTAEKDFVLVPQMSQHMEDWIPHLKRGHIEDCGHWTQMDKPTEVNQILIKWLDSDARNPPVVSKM
SDO1 yeast rescue: sdo1-depleted yeast growth rescue; S. cerevisiae sdo1-depleted JHY4D growth rescue, OD600 30 h; hits give high values; pdr5 snq2 efflux-pump mutant strain; z-score at 10 µM; actives 0.21% (n = 140,000);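 active = z-score above 3 at both the 24 hr and the 30 hr optical density reads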
Measles CPE: protection of cells from measles virus; Measles virus-infected cells, CPE protection, absorbance; protection (pct of control), % at 4 µM; actives 1.5% (n = 140,000); AID 841; in the data active = protection mostly above about 24%, no sharp cut-off; inactive = mostly below about 26%
sEH act: activators of human soluble epoxide hydrolase; P34913; purified human sEH enzymatic activity, activator screen; activation, % at 2 µM; actives 0.04% (n = 91,000); in the data active = activation above about 37%
MRP-1 activ: activates MRP-1; viability increase, % at 10 µM; H69AR cells + doxorubicin, viability rescue, CellTiter-Glo; AID 799; actives 0.61% (n = 140,000);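 active = viability gain under doxorubicin at or above a set limit, the compound median plus 3 SD, cut at about 4.7% in these data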;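 also: MRP-1 overexpressing cells given doxorubicin 25 µM after compound pretreatment; 18-22 h compound pretreatment then 72 h with doxorubicin before readout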
MRP resist rev: MRP-mediated drug resistance reversal; differential viability (reversal), % at 10 µM; H69AR cells + 2 uM doxorubicin, CellTiter-Glo, 72 h; actives 0.04% (n = 85,000); AID 602;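 active = viability drop by adding the cancer drug above about 55%, with treated viability meeting a 40% cutoff, limit read from the data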;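 also: larger differential means the compound sensitizes cells more to doxorubicin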
Each line names hits and unclear results; the compound was inactive in the other large screens. In the library only some 2.5% were active in any assay of this set; here they are far more common.

O=C(NC1CCCCCC1)c1ccc(N2CCCC2=O)cc1	none (no result: sEH inhibitor, sEH act)
CN(C)c1ccc(/C=[N+](\[O-])C2SC(=S)N(C)C2(C)C)cc1 (stereo not given)	none
Cc1ccc(C(=O)Nc2ccc3cn[nH]c3c2)cc1S(=O)(=O)N1CCCCC1	none
CCOc1ccccc1CNC(=O)c1cc2oc3ccccc3c2n1C	Measles CPE 77
CC(/C=N/N1CCN(c2ccccn2)CC1)=C\c1ccccc1	MRP-1 activ 5.0 (no result: sEH inhibitor, sEH act, MRP resist rev)
CC(C)OC(=O)CSc1ncnc2c1cnn2Cc1ccccc1	Measles CPE 33.3
O=C(COC(=O)C1CC1)NCc1ccccc1Cl	none (no result: MRP resist rev)
N#Cc1cc2c(nc1SCc1ccc(Cl)cc1)CCCC2	MRP-1 activ 6.8
O=[N+]([O-])c1ccc(N/N=C/c2ccccc2)c(F)c1	MRP-1 activ 5.2 (no result: sEH inhibitor, sEH act, MRP resist rev)
O=C(Oc1ccc2c(c1)O/C(=C\c1ccncc1)C2=O)c1ccccc1	Measles CPE 40 (no result: sEH inhibitor, sEH act, MRP resist rev)
O=C(O)CC(=O)Nc1cc(Cl)ccc1O	none
O=C(CC(Nc1ccc(F)cc1)C(=O)OCC(=O)c1cccs1)c1ccccc1 (stereo not given)	MRP-1 activ 5.2 (no result: sEH inhibitor, sEH act, MRP resist rev)
Cc1ccnc(NC(=O)c2c(-c3ccccc3Cl)noc2C)c1	Measles CPE 24 (no result: sEH inhibitor, sEH act, MRP resist rev)
O=C1/C(=C\c2cccs2)N=C(c2cccs2)N1Nc1ccccc1	MRP-1 activ 6.9
C=CCc1c(C)nc(-c2ccccc2)nc1N/N=C/c1ccccc1	MRP-1 activ 8.5 (no result: sEH inhibitor, sEH act, MRP resist rev)
Cc1cccc(-c2nc(CS(=O)CC(=O)NC3CCCC3)c(C)o2)c1 (stereo not given)	none
CCOc1ccc(C(=O)SC2=NCCS2)cc1	Measles CPE 30
Cc1ccc(OCC(=O)Sc2ccc(C)cc2)cc1	Measles CPE 38
Cc1onc(-c2ccccc2Cl)c1C(=O)OCC(=O)Nc1ccc2c(c1)OCO2	MRP-1 activ 5.7 (no result: sEH inhibitor, sEH act)
CC(=O)Nc1ccc(C(=O)c2ccccc2)cc1	none (no result: sEH inhibitor, sEH act)
CCC(C)[C@H](NC(=O)Nc1ccc(S(N)(=O)=O)cc1)C(=O)O (stereo not given in full)	none (no result: sEH inhibitor, sEH act, MRP resist rev)
Cc1cc(NC(=O)COc2ccc(N(C)S(=O)(=O)c3ccccc3)cc2)no1	Measles CPE 64.0 (no result: sEH inhibitor, sEH act)
O=C(CCCSc1nnnn1-c1ccccc1)c1ccc(F)cc1	none (no result: MRP resist rev)
Nc1nnnn1/N=C/c1cccc(O)c1	none (no result: MRP resist rev)
O=C(CSCc1ccc(Cl)cc1)NCc1ccccn1	none (no result: sEH inhibitor, sEH act, MRP resist rev)
CS(=O)(=O)N(Cc1ccccc1)c1ccc(C(=O)NCc2ccccc2)cc1	Measles CPE 44
CCSc1nc(N)c2c3c(sc2n1)CN(C)CC3	Measles CPE 44 (no result: sEH inhibitor, sEH act, MRP resist rev)
O=C(O)c1cc([N+](=O)[O-])ccc1N1CCCCC1	Measles CPE 21.2 (no result: sEH inhibitor, sEH act, MRP resist rev)
CCc1ccc(N(C(=O)c2csnn2)C(C(=O)NCc2ccccc2)c2ccco2)cc1 (stereo not given)	Measles CPE 34.7
CCCCS(=O)(=O)NC1=NCN(C2CCN(Cc3ccccc3)CC2)CN1	none (no result: SDO1 yeast rescue, Measles CPE, MRP-1 activ)
CCn1nnnc1SCC(=O)Nc1ccc2c(c1)OCO2	none
CC(C(=O)N1c2ccccc2CCc2ccccc21)n1nnc(-c2ccc(N(C)C)cc2)n1 (stereo not given)	MRP-1 activ 8.2
O=[N+]([O-])c1ccccc1/C=N/n1c(-c2cccnc2)n[nH]c1=S	none (no result: sEH inhibitor, sEH act, MRP resist rev)
CCOC(=O)Cc1nnc(NC(=O)COc2ccc(OC)cc2)s1	Measles CPE 22.7
O=C(Nc1ccccc1)Nc1ccc(S(=O)(=O)N2CCCCC2)cc1	sEH inhibitor 92.1
COc1ccccc1OC(=O)c1ccc(S(=O)(=O)N(C)C)cc1	Measles CPE 44
CSc1ccc(/C=C(\C#N)C(=O)Nc2cccc(C)c2)cc1	none (no result: sEH inhibitor, sEH act, MRP resist rev)
COCCCNC(=O)c1ccc2c(=O)n(Cc3ccc4c(c3)OCO4)c(=S)[nH]c2c1	none
CCn1cc(Br)c(C(=O)NC(=S)Nc2ccc(C(=O)OC)cc2)n1	none (no result: sEH inhibitor, sEH act, MRP resist rev)
O=C1CSC(=NC(=O)c2ccccc2)N1	MRP-1 activ 6.2
Cc1cccc(C)c1Nc1nnc(SCC(=O)c2ccc3c(c2)NC(=O)CO3)s1	none (no result: sEH inhibitor, sEH act, MRP resist rev)
CC1CCCCN1C(=O)NC12CC3CC(CC(C3)C1)C2 (stereo not given)	sEH inhibitor 87.4
O=C(CCc1ccccc1)Nc1cc(Cl)ccc1O	Measles CPE 36.4
COC(=O)[C@H](C)NC(=O)NC1CCCc2ccccc21 (stereo not given in full)	Measles CPE 56
CCCC(=O)Nn1cnc2c(c1=O)C1(CCCCC1)Cc1ccccc1-2	sEH inhibitor 99.0
Cc1ccc(N(Cc2ccc(C(=O)NC3CCCCC3)cc2)S(C)(=O)=O)cc1C	Measles CPE 103
CCCOC(=O)CN1C(=O)c2ccccc2C1=O	Measles CPE 20
O=C(COC(=O)c1cc(-c2cccs2)nn1-c1ccccc1)Nc1ccc(F)c([N+](=O)[O-])c1	none (no result: sEH inhibitor, sEH act, MRP resist rev)
O=C(Nc1ccccc1Cl)c1cccc(NS(=O)(=O)c2ccccc2)c1	none (no result: MRP resist rev)
S=c1[nH]nc(-c2ccncc2)n1Cc1ccccc1	none
COC(=O)c1ccc(COc2cc(O)c3c(c2)OC(C)(C)CC3=O)cc1	MRP-1 activ 6.1
O=C(NNC(=O)c1ccc(SCC2CCCO2)c([N+](=O)[O-])c1)c1ccc(F)cc1 (stereo not given)	none
Cc1ccc(C)c(N2C(=O)c3cc(N4CCOCC4)c([N+](=O)[O-])cc3C2=O)c1	none (no result: sEH inhibitor, sEH act, MRP resist rev)
CCOC(=O)c1c(NC(=O)Cn2nc(C(F)(F)F)cc2C)sc(C)c1C	none (no result: sEH inhibitor, sEH act, MRP resist rev)
O=C(C1CCC1)N1CCC(c2nc3c(nnn3Cc3c(F)cccc3Cl)c(=O)[nH]2)CC1	Measles CPE 41
CC1CCN(C2CC(=O)N(c3ccc(Br)cc3Br)C2=O)CC1 (stereo not given)	none (no result: sEH inhibitor, SDO1 yeast rescue, Measles CPE, sEH act, MRP-1 activ)
COc1ccc(NC(=O)c2ccc(COCC(F)(F)C(F)F)cc2)cc1OC	none (no result: sEH inhibitor, sEH act, MRP resist rev)
Cc1cccc(C(=O)NNC(=O)c2ccccc2)c1	none (no result: sEH inhibitor, sEH act, MRP resist rev)
C1=CCC(/C=N/n2cnnc2)CC1 (stereo not given)	Measles CPE 31 (no result: sEH inhibitor, sEH act)
C=CCn1c(CNc2ccccc2)nnc1SCC(=O)N/N=C/c1ccccc1O	MRP-1 activ 5.3 (no result: MRP resist rev)
Cc1nc2ccccc2n1/N=C/c1cccnc1	none
CS(=O)(=O)N1CCCC(C(=O)NCc2ccccc2Cl)C1 (stereo not given)	Measles CPE 42.3
COc1ccc(C(=O)NCc2ccc(-c3nc4ccccc4s3)cc2)cc1	MRP-1 activ 7.5 (no result: MRP resist rev)
COc1ccc(S(=O)(=O)NC(C(C)C)C(C)C)cc1OC	none
C=CCc1c(C)nc(-c2ccccc2)nc1Nc1ccccc1O	none (no result: sEH inhibitor, sEH act, MRP resist rev)
O=C(COC(=O)CCSc1ccc(Cl)cc1)NCc1ccccc1	none (no result: sEH inhibitor, sEH act, MRP resist rev)
CCCCCc1c(O)c2ccccc2[nH]c1=O	Measles CPE 36
CCCCCOC(=O)Cc1c(O)c2ccccc2[nH]c1=O	none
CCN(CC)c1ccc(NC(=O)Nc2cccc(C(C)=O)c2)cc1	none
